# PubChem BioAssay (NCATS)
# Results filed as inconclusive are left out. Calls of active or inactive are those of the source. Calls follow the shape of the dose curve; as a rule, active = well fitted inhibition curve with a large enough effect; inconclusive = small, poorly fitted or top-dose-only effect; inactive = flat fitted curve, though single readings scatter.
# System: CRL-7250
# Assay: qHTS assay to identify novel small-molecules to repurpose for Merkel cell carcinoma treatment (AID 1296009); also: nearly all actives have a fitted effect of over 60% in size
# Conditions: MCC and control cell lines, CellTiter-Glo viability, 72 h; at 44.8 µM (top of the series) unless noted
# In short: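 Cell viability measured by CellTiter-Glo following 72 hr compound treatment at 37 degree celsius, with NPC and MIPE libraries tested in 8- and 11-point concentration series.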
row,Compound,outcome
1,COc1ccc(C(=O)NCc2ccc(OCCN(C)C)cc2)cc1OC,inactive
2,Cc1cc(O)c2c(O)c3c(O)cccc3cc2c1,inactive
3,COc1cc2nc(Cl)nc(N)c2cc1OC,inactive
4,COc1c2occc2c(OC)c2c(=O)cc(C)oc12,inactive
5,Cc1cc(NS(=O)(=O)c2ccc(N)cc2)no1,inactive
6,CC(C)c1ccc2oc3nc(N)c(C(=O)O)cc3c(=O)c2c1,inactive
7,CC1(C)Oc2ccc(C#N)cc2[C@@H](N2CCCC2=O)[C@@H]1O,inactive
8,CN(C)C(=O)COC(=O)Cc1ccc(OC(=O)c2ccc(N=C(N)N)cc2)cc1,inactive
9,Cc1cnc(NC(=O)C2=C(O)c3ccccc3S(=O)(=O)N2C)s1,inactive
10,CCOC(=O)/C=C(C)/C=C/C=C(C)/C=C/c1c(C)cc(OC)c(C)c1C,inactive
11,COc1ccc2cc1Oc1cc3c(cc1OC)CC[N+](C)(C)[C@H]3Cc1ccc(cc1)Oc1c(OC)c(OC)cc3c1[C@@H](C2)[N+](C)(C)CC3,inactive
12,Cc1cnc(NS(=O)(=O)c2ccc(N)cc2)nc1,inactive
13,N[C@@H](COP(=O)(O)O)C(=O)O,inactive [at 17.4 µM]
14,O=C(O)c1ccccc1-c1ccc(C(F)(F)F)cc1,inactive
15,CC(=O)CC(c1ccccc1)c1c(O)c2ccccc2oc1=O (stereo not drawn),inactive
16,CCC[C@@]1(CCc2ccccc2)CC(O)=C([C@H](CC)c2cccc(NS(=O)(=O)c3ccc(C(F)(F)F)cn3)c2)C(=O)O1,inactive
17,CC(C)Cn1cnc2c(N)nc3ccccc3c21,inactive [at 17.4 µM]

row,Compound,outcome
1,CC(C)(C)C(=O)Oc1ccc(S(=O)(=O)Nc2ccccc2C(=O)NCC(=O)O)cc1,inactive
2,Nc1cc(=O)[nH]c(N)n1,inactive
3,CCO/C([O-])=N/c1c[n+](N2CCOCC2)no1,inactive
4,CC[C@H]1OC(=O)[C@H](C)[C@@H](O[C@H]2C[C@@](C)(OC)[C@@H](O)[C@H](C)O2)[C@H](C)[C@@H](O[C@@H]2O[C@H](C)C[C@H](N(C)C)[C@@H]2O)[C@](C)(O)C[C@@H](C)CN(C)[C@H](C)[C@@H](O)[C@]1(C)O,inactive
5,O=C1O[C@H](CO)[C@@H](O)[C@H](O)[C@H]1O,inactive
6,COc1ccc(C(=O)c2ccccc2O)c(O)c1,inactive
7,Cn1c(=O)c2[nH]c(Br)nc2n(C)c1=O,inactive
8,CCNC(=O)/C=C/c1cccc(Br)c1,inactive
9,Cc1cc(C(C#N)c2ccc(Cl)cc2)c(Cl)cc1NC(=O)c1cc(I)cc(I)c1O (stereo not drawn),inactive
10,CC[N+](CC)(CCNC(=O)C(=O)NCC[N+](CC)(CC)Cc1ccccc1Cl)Cc1ccccc1Cl,inactive
11,CC1(COc2ccc(CC3SC(=O)NC3=O)cc2)CCCCC1 (stereo not drawn),inactive
12,O=C(O)Cn1c(=O)n(Cc2ccc(Br)cc2F)c(=O)c2ccc(Cl)cc21,inactive
13,CCCCCCCCCCOc1cc2c(=O)c(C(=O)OCC)c[nH]c2cc1OCC,inactive [at 4.96 µM]
14,CC(C)(C)NCC(O)COc1ccc(NC(=O)NC2CCCCC2)cc1 (stereo not drawn),inactive
15,CCCCCCn1c(=O)c2c(ncn2C)n(C)c1=O,inactive
16,CC(C)(Sc1cc(C(C)(C)C)c(O)c(C(C)(C)C)c1)Sc1cc(C(C)(C)C)c(O)c(C(C)(C)C)c1,inactive
